Only some compounds are listed: those with a hit (about 4.1% of all), similar ones and a draw of the others.
beta cell repl: MIN6 beta-cell proliferation induction | MIN6 cells proliferation, ATPlite luminescence, 48 h; cells starved in 0.2% serum; 100% = growth in 10% serum | proliferation, % at 10 µM | 330,000 compounds, 0.29% hits | AID 2380;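 active means compounds whose signal lies at least 3.5 SD above the mean of all wells on their plate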
FAS-TE inh: blocks the thioesterase domain of human fatty acid synthase; 360,000 compounds, 0.67% hits; recombinant FAS-TE, OMFH fluorogenic substrate, fluorescence endpoint; AID 602261; inhibition, % at 15 µM;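 active means compounds whose normalised, plate-corrected inhibition of enzyme fluorescence in the single-dose primary screen is 50% or more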
MPTP block: permeability transition pore inhibition | 360,000 compounds, 1.4% hits | isolated mouse mitochondria, Ca2+ swelling absorbance, 30 min | AID 602449 | inhibition, % at 10 µM;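 active means inhibition of 50% or more, scaled per plate between neutral and stimulator controls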
GRIN3A LBD mod: modulates the human NR3A ligand-binding domain; NR3A LBD differential scanning fluorimetry, Tm shift; 0% = protein alone, 100% = glycine-bound protein; AID 1259313; Tm shift relative to glycine control, % at 25 µM; 340,000 compounds, 2.5% hits;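 active means melting temperature shift of at least 10% of the positive control shift, at one fixed dose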
p-CIP stab down: compounds decreasing mouse p/CIP protein stability | F442A p/CIP-EGFP cells, EGFP fluorescence, 16 h | 290,000 compounds, 0.01% hits | Q05BA5 | decrease of EGFP signal, % at 10 µM;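 active means EGFP signal decrease of at least 30% at 10 µM or well 3 SD below plate mean, unless failing retest; inactive means the rest, including hits failing retest or dose response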
FAS-TE conf: FAS thioesterase (human) inhibition, confirmation. shares compounds with FAS-TE inh. recombinant FAS-TE, OMFH fluorogenic substrate, fluorescence. inhibition, % at 15 µM. 2,300 compounds, 45% hits. AID 624325;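 active means compounds inhibiting the enzyme by at least 50% at 15 µM in any one of the replicates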
Rh123 counter: membrane potential counter-screen of mitochondrial pore inhibitors | shares compounds with MPTP block | isolated mitochondria, Rhodamine 123 fluorescence | inhibition, % at 10 µM | 5,000 compounds, 78% hits; in the data active means inhibition above about 22%
MPTP swell DR: MPTP inhibition, dose response swelling confirmation | shares compounds with MPTP block | isolated mitochondria swelling, absorbance | IC50, µM | 780 compounds, 58% hits | AID 651561; in the data active means IC50 below about 20 µM
MPTP counter DR: active in counter-screen for permeability transition pore inhibitors; shares compounds with MPTP block; 780 compounds, 49% hits; isolated mitochondria counterscreen, fluorescence read-out; IC50, µM; AID 651564; in the data active means IC50 below about 80 µM
Each line names hits and unclear results; the compound was inactive in the other large screens (follow-up assays come after a bar, where shown).

CCOC(=O)c1c(NC(=O)CSc2nnc(-c3ccccc3C)n2C)sc(C(C)=O)c1C	FAS-TE inh 59, MPTP block 84 | FAS-TE conf 68 | Rh123 counter 67
C=CCOc1c(Br)cc(CNc2ccc(NC(=O)C(C)C)c(OC)c2)cc1OCC	none
CCc1ccc(OCC(=O)NNC(=O)c2cnccn2)c(Br)c1	none
COc1cc(/C=N/Nc2snc(SC)c2C#N)cc(OC)c1OC	MPTP block 73 | Rh123 counter 75
O=C(Nc1cccc([N+](=O)[O-])c1)NC1CCCCCCC1	FAS-TE inh 53, MPTP block 80 | FAS-TE conf 63 | Rh123 counter 95
CCCCN(C(=O)c1cc(S(=O)(=O)N2CCCCC2)ccc1Cl)c1c(N)n(CCC)c(=O)[nH]c1=O	none (no result: beta cell repl, p-CIP stab down)
O=C(c1cccs1)N1C[C@@H](n2cc(C3CC3)nn2)[C@H](O)C[C@@H]1c1ccc(Cl)cc1	none (no result: beta cell repl, GRIN3A LBD mod, p-CIP stab down)
COc1ccc(NC(=O)CNC(=O)c2ccc([N+](=O)[O-])cc2)cc1	none
COCCNC(=S)N(CCc1c(C)[nH]c2ccccc12)Cc1cccnc1	none
O=S(=O)(c1ccc(-c2csc(Nc3ccc(F)cc3)n2)cc1)N1CCCC1	FAS-TE inh 65, MPTP block 84, GRIN3A LBD mod 24 | FAS-TE conf 46 | Rh123 counter 69
O=C(/C=C/c1cccc([N+](=O)[O-])c1)NCCSCc1cccc(Cl)c1	FAS-TE inh 58, MPTP block 63 | FAS-TE conf 66 | Rh123 counter 56
COc1ccc(-c2csc(NC(=O)c3ccccc3NS(=O)(=O)c3ccc(C)cc3)n2)cc1	FAS-TE inh 56, MPTP block 104, GRIN3A LBD mod 29 | FAS-TE conf 49 | Rh123 counter inactive
CCC(=O)Nc1nc(CC(=O)Nc2ccccc2OC)cs1	none
CCOC(=O)C(=O)N(C)c1c(CC)nc2c(OCc3cc(Cl)cc(Cl)c3)cccn12	none (no result: beta cell repl, GRIN3A LBD mod, p-CIP stab down)
Cc1cccc(Oc2cc(NC(=O)Cn3cnc([N+](=O)[O-])n3)cc([N+](=O)[O-])c2)c1	FAS-TE inh 59, MPTP block 77, GRIN3A LBD mod 27 (no result: beta cell repl) | FAS-TE conf inactive | Rh123 counter 66
CC(=O)NC(=S)Nc1sc2c(c1C#N)CCCCC2	FAS-TE inh 57, MPTP block 84 (no result: beta cell repl) | FAS-TE conf 59 | Rh123 counter 77
Cc1ncc(CO)c(/C=N/NC(=S)Nc2ccc(F)cc2)c1O	none
CCOC(=O)c1c(C)oc2c1c(CN1CCN(CCO)CC1)c(O)c1ccccc12	none (no result: beta cell repl)
COCCN=c1scc(C)n1/N=C/C1CC2C=CC1C2 (stereo not given)	none
Cc1cccc(C)c1OCC(=O)Nc1ccncc1	none
Cc1ccc(S(=O)(=O)N(C)C)cc1NC(=S)NC(C)CCCC(C)C (stereo not given)	FAS-TE inh 58, MPTP block 96 | FAS-TE conf 53 | Rh123 counter 92
CC(=O)C1=CCC(c2ccccc2)N(S(=O)(=O)c2cccc(C)c2)C1 (stereo not given)	none (no result: beta cell repl, GRIN3A LBD mod, p-CIP stab down)
CCOC(=O)c1c(NC(=O)CSc2nc3cccnc3n2C)sc(C(C)=O)c1C	FAS-TE inh 80, MPTP block 92 | FAS-TE conf inactive | Rh123 counter inactive | MPTP swell DR 3.7 | MPTP counter DR 3.5
Cc1ccc(-n2[nH]c(C)c(/C=N/Nc3ccc([N+](=O)[O-])cc3[N+](=O)[O-])c2=O)cc1	FAS-TE inh 55, MPTP block 112, GRIN3A LBD mod 22 | FAS-TE conf 55 | Rh123 counter 69
O=C(CNc1cc(S(=O)(=O)N2CCCC2)ccc1OCC(F)(F)F)Nc1cccc(C(F)(F)F)c1	FAS-TE inh 64, MPTP block 51 | FAS-TE conf inactive | Rh123 counter 48
CCn1ccc(C(=O)NC2=C(C#N)CCC2)n1	none
CCOC(=O)c1c(C)[nH]c(C)c1C(=O)COC(=O)/C=C/c1ccc(OC(F)F)cc1	none
CCOC(=O)c1sc(NC(=O)c2ccc(S(=O)(=O)N3CCCCC3)cc2)nc1-c1ccccc1	FAS-TE inh 65, MPTP block 50, GRIN3A LBD mod 13 | FAS-TE conf inactive | Rh123 counter 32
CCOC(=O)c1ccc(NC(=O)c2ccccc2[N+](=O)[O-])cc1	none
CCOc1ccc(OCc2ccc(C(=O)N3N=C(C(F)F)CC3(O)C(F)F)o2)cc1 (stereo not given)	none
O=[N+]([O-])c1ccc(NC(=S)NCCc2ccc(Cl)cc2)cc1	FAS-TE inh 51, MPTP block 88, GRIN3A LBD mod 31 | FAS-TE conf inactive | Rh123 counter 85
O=[N+]([O-])c1ccc(NC(=S)NCCc2ccccc2)cc1	FAS-TE inh 53, MPTP block 87, GRIN3A LBD mod 35 | FAS-TE conf 38 | Rh123 counter 88
COc1ccc(C(CC(=O)O)NS(=O)(=O)c2ccc3c(c2)NC(=O)CO3)cc1 (stereo not given)	none
Cc1ccc2c(C)c(C(=O)Nc3ccc(S(N)(=O)=O)cc3)oc2c1C	none
O=C(Nc1cccc(C(F)(F)F)c1)c1cccnc1NCCc1ccccc1	FAS-TE inh 53, MPTP block 80, GRIN3A LBD mod 28 | FAS-TE conf inactive | Rh123 counter 70
O=C(Nn1c(C2CCCCC2)nc2ccccc2c1=O)c1ccc(Cl)c([N+](=O)[O-])c1	FAS-TE inh 57, MPTP block 72 | FAS-TE conf 60 | Rh123 counter 83
CCOC(=O)c1c(NC(=O)CSc2ncnc3ccccc23)sc(C(C)=O)c1C	FAS-TE inh 50, MPTP block 58 | FAS-TE conf inactive | Rh123 counter inactive
FC(F)(F)c1cccc(N2CCN(C(=S)NC3CCCCC3)CC2)c1	FAS-TE inh 51, MPTP block 81 | FAS-TE conf inactive | Rh123 counter 72
Cc1ccc(NC(=O)c2cc3c(s2)CCCC3)cc1	none
CCOC(=O)C(=N/O)/C(C)=N/NC(=O)C(=O)Nc1ccc(Cl)cc1	MPTP block 82 | Rh123 counter 69
Cc1ccc(C2C(/C=C3/SC(=S)NC3=O)=C(c3cccs3)Oc3ccccc32)cc1 (stereo not given)	FAS-TE inh 64, MPTP block 99 | FAS-TE conf inactive | Rh123 counter 48
COc1ccc(/C=C/C(=O)OCC(=O)Nc2cc3oc4ccccc4c3cc2OC)cc1	none (no result: FAS-TE inh, MPTP block, GRIN3A LBD mod)
CCc1ccc(N=CC23c4ccccc4C(c4ccccc42)C2C(=O)N(c4ccc(OC)cc4)C(=O)C23)cc1 (stereo not given)	none
O=C(NCCc1cn[nH]c1)c1ccc2oc(CCc3ccccc3)nc2c1	none (no result: beta cell repl, GRIN3A LBD mod, p-CIP stab down)
CCOc1ccc(-c2[nH]ncc2-c2ccc(OC)c(OC)c2)c(O)c1	none

Compound activity as filed in PubChem.
